# Experimental data from PubChem BioAssay (NCATS).
# Records with an inconclusive call do not appear. Values without a mark were called inactive. Calls follow the shape of the dose curve; as a rule, active = well fitted cell-killing curve with a large enough effect; inconclusive = small, poorly fitted or top-dose-only effect, or effect the other way; inactive = flat fitted curve, though single readings scatter. Where a SMILES comes first, the peptide text is derived from it. [ ]: non-standard residue; d: D form. ξ: configuration not given here. ξPhe(βξ-Me) = CC(c1ccccc1)C(N)C(=O)O; GABA = NCCCC(=O)O
# Test system: C33A
# Experiment: Primary qHTS to identify gynecologic anti-cancer compounds using libraries of approved drugs and bioactive compounds (AID 1345084); also: nearly all actives have a fitted effect of over 55% in size
# Settings: Gynecologic cancer cell panel viability, ATPlite luminescence, 48 h; series mostly up to 57.5 µM; activity change, negative = cytotoxicity: at the top concentration
# In short: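 Luminescence from the ATPlite ATP-monitoring reagent indicates viable cell number; lower signal means cytotoxicity. Cells received compound 16 h after seeding and were exposed for 48 h across five concentrations.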
# % is scaled to controls: 0 for no effect and ±100 for the full control effect.
row,Structure (SMILES),"activity change, negative = cytotoxicity"
1,COc1ccc2c(c1O)OC[C@H]1c3ccc(O)cc3O[C@@H]21,-14.9%
2,CC1=CC(=O)C2C(C)(C)CCCC2(C)C12CCC1(COC(=O)C1)O2 (stereo not given),3.18% [at 38.5 µM]
3,C[C@]1(O)CC[C@@H]2C(C(=O)O)=CO[C@@H](O[C@@H]3O[C@H](COC(=O)c4ccc(O)cc4)[C@@H](O)[C@H](O)[C@H]3O)[C@@H]21,-3.76% [at 25.3 µM]
4,O=C(c1ccccn1)c1cnn2c(-c3ccncc3)ccnc12,-0.24%
5,C=CC1(C)C=C2C(O)CC3C(C)(C(=O)O)CCCC3(C)C2CC1 (stereo not given),8.35% [at 38.5 µM]
6,COC(=O)C1=CO[C@@H](O[C@@H]2O[C@H](COC(=O)/C=C/c3cc(OC)c(O)c(OC)c3)[C@@H](O)[C@H](O)[C@H]2O)[C@@H]2C(CO)=CC[C@H]12,10.2% [at 25.3 µM]
7,CC12CCC3C(C)(C)C(O)CCC3(C)C1Cc1c(oc(C(=O)O)cc1=O)O2 (stereo not given),-5.74% [at 38.5 µM]
8,C=C(C)C(C)C1OC23CC4(CO2)C(CCC2C5(C)CCC(OC6OCC(O)C(OC7OC(CO)C(O)C(OC8OCC(O)C(O)C8O)C7O)C6OC6OC(CO)C(O)C6O)C(C)(C)C5CCC24C)C3C(C)(O)C1OC(C)=O (stereo not given),2.75% [at 11.6 µM]
9,CC(=O)Oc1cc2c(s1)CCN([C@H](C(=O)C1CC1)c1ccccc1F)C2,-0.0621%
10,Cc1ncc([N+](=O)[O-])n1CC(O)CN1CCOCC1 (stereo not given),14.5%
11,O=C(c1ccc(NS(=O)(=O)c2cccc3cccnc23)cc1)N1CCN(CC2CC2)CC1,26.1%
12,C/C(=C\CCC(C)(O)c1ccc(C)cc1)C(=O)O (stereo not given),2.74%
13,COc1cc(C2Oc3c(OC)cc(/C=C/C(=O)OC[C@H]4O[C@@H](OC(C)(C)C(=O)O)[C@H](O)[C@@H](O)[C@@H]4O)cc3C2CO)ccc1O (stereo not given in full),-0.719% [at 25.3 µM]
14,CC(C)CC1NC(=O)C(C(C)c2ccccc2)NC(=O)C(C(C)C)NC(=O)C(C)NC(=O)CCCNC(=O)C(Cc2c[nH]c3ccccc23)NC(=O)C(C)NC1=O (stereo not drawn) (cyclo([GABA]AV[ξPhe(βξ-Me)]LAW); configuration not given here),0.0078% [at 25.3 µM]
15,C=CC1C(O[C@@H]2O[C@H](CO)[C@@H](O)[C@H](O)[C@H]2O)OC=C(C(=O)OC)C1CC(=O)O (stereo not given in full),17.1% [at 25.3 µM]
16,CC1CCC2(NC1)OC1C(=O)C3C4CCC5CC(O[C@@H]6O[C@H](CO)[C@@H](O)[C@H](O)[C@H]6O[C@@H]6O[C@@H](C)[C@H](O)[C@@H](O)[C@H]6O)CCC5(C)C4CCC3(C)C1C2C (stereo not given in full),6.28% [at 25.3 µM]
17,C=C(C(=O)O)C1CCC(C)C2CCC(=O)OC2(C)C1 (stereo not given),8.38%
18,CC1(C)C(=O)N2c3ccccc3[C@]3(CC(n4cnc5ccccc5c4=O)C(=O)O3)[C@H]2N1O (stereo not given in full),0.684% [at 25.3 µM]
19,CC(C)c1nc(N(C)S(C)(=O)=O)nc(-c2ccc(F)cc2)c1/C=C/[C@@H](O)C[C@@H](O)CC(=O)O,5.78%
20,O=C(O)Cc1nn(Cc2nc3cc(C(F)(F)F)ccc3s2)c(=O)c2nccnc12,0.202%
21,O=C(O)CCc1cc2ccoc2cc1O[C@@H]1O[C@H](CO[C@@H]2OC[C@](O)(CO)[C@H]2O)[C@@H](O)[C@H](O)[C@H]1O,2.78% [at 25.3 µM]
22,COc1ccc(/C=C/C(=O)O[C@@H]2[C@@H](OC(C)=O)[C@@H](OC(C)=O)[C@H](O[C@H]3[C@@H]4C=CO[C@@H](O[C@@H]5O[C@H](CO)[C@@H](O)[C@H](O)[C@H]5O)[C@@H]4[C@@]4(CO)O[C@@H]34)O[C@H]2C)cc1O,5.01% [at 25.3 µM]
23,C=CC(C)(O)CC/C=C(\C)C(=O)OC1CC2(C(=O)O)CCC3(C)C(=CCC4C5(C)CCC(OC6OC(COC7OCC(O)C(O)C7O)C(O)C(OC7OCC(O)C(O)C7O)C6OC6OC(CO)C(O)C(O)C6OC6OCC(O)C(O)C6O)C(C)(C)C5CCC43C)C2CC1(C)C (stereo not given),0.0336% [at 6.55 µM]
24,C=C1CC2[C@]3(C)C(=C(O)C(=O)[C@@]2(C)[C@]2(C(=O)OC)C(=O)C(C)OC(=O)[C@@]12C)C(C)(C)C(=O)CC3O (stereo not given in full),1.31% [at 25.3 µM]
25,C=C1CCC(OC(C)=O)C2(C)CC3(O)OC(=O)C(C)=C3CC12 (stereo not given),-8.12%
